The text below walks through data of PubChem BioAssay (NCATS).

Results filed as inconclusive are left out. Active and inactive are the calls of the source. Calls follow the shape of the dose curve; as a rule, active = well fitted curve in the direction sought with a large enough effect; inconclusive = small, poorly fitted or top-dose-only effect, or another doubt; inactive = no such curve, though single readings can be large; an effect the other way counts as inactive or inconclusive.

Chain of Furin (Homo sapiens) (P09958 whole entry, looked up): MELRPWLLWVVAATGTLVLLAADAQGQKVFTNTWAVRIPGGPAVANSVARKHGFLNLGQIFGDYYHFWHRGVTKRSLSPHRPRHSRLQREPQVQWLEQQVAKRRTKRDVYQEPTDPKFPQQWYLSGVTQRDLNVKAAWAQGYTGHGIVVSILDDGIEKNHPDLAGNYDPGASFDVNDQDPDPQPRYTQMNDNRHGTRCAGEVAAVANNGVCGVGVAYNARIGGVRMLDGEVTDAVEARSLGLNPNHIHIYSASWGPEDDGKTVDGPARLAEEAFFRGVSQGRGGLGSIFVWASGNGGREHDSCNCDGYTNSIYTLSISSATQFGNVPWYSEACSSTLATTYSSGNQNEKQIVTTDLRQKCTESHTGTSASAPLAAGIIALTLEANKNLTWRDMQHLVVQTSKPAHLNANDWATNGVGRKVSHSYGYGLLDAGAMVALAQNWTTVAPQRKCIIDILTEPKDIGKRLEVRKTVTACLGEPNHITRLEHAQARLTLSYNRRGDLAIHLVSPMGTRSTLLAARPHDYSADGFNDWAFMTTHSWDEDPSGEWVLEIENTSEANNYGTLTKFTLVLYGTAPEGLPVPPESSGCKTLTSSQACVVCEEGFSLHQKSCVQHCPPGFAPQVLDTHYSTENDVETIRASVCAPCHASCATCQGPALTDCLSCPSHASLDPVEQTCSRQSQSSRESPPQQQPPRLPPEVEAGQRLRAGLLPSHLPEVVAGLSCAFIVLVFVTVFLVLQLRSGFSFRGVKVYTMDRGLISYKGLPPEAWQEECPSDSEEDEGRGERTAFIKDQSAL

Tested on in the first experiment: not listed separately
Nature of the experiment: qHTS of pediatric cancer cell lines to identify multiple opportunities for drug repurposing: Primary screen for Rh18 cells (AID 1347102). Also: % is scaled to controls: 0 for no effect and ±100 for the full control effect; nearly all actives have a fitted effect of over 65% in size. As to conditions: Rh18 rhabdomyosarcoma viability, CellTiter-Glo luminescence, 48 h; series mostly up to 46 µM; activity change, negative = cytotoxic: at the top concentration. The gist of the method: (§1)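 Viability after 48 h compound treatment at 37C, 500-1,000 cells/well, read as ATP luminescence with CellTiter-Glo. Primary screens used 11-point (MIPE, 0.78 nM-46 µM) or 8-point (NPC, 0.59 nM-46 µM) final concentrations; follow-up screens used 11-point dilutions.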
`O=C(O)CCC(=O)c1ccc(-c2ccccc2)cc1`: the “activity change, negative = cytotoxic” value was 6.82% (inactive).
Still for that read-out and setting: for `CN(C)CCCSc1ccccc1NC(=O)/C=C/c1ccccc1` the value was -12.4% (inactive); for `CC(=O)Oc1cccc2c1C(=O)c1c(OC(C)=O)cc(C(=O)O)cc1C2=O`, 2.31% (inactive).
On the same count and under the same terms, for `O=C(OCc1ccccc1)c1ccc(O)cc1` the value was 1.06% (inactive); for `Nc1ccc(N=Nc2ccccc2)c(N)n1`, -2.56% (inactive); for `O=C1c2ccccc2C(=O)c2c1ccc(O)c2O`, -16.2% (inactive).
On the same count and under the same terms, the result for `Oc1ccc(/C=C/c2cc(O)cc(O)c2)cc1` reads -9.67% (inactive).
Consider `COc1ccc2nc(NC(=O)Nc3ccccc3)sc2c1`, for which the “activity change, negative = cytotoxic” value is 5.09% (inactive).

Tested on in the next experiment: not listed separately
Nature of the experiment: qHTS of pediatric cancer cell lines to identify multiple opportunities for drug repurposing: Primary screen for OHS-50 cells (AID 1347103).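 Also: plate controls were DMSO neutral control for no effect and bortezomib positive control for full effect; nearly all actives have a fitted effect of over 40% in size.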 As to conditions: OHS-50 osteosarcoma viability, CellTiter-Glo luminescence, 48 h; series mostly up to 57.3 µM; activity change, negative = cytotoxic: at the top concentration. The gist of the method: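 Cells (500-1,000/well) rested 5 h, then received compounds for 48 h; metabolically active cells were measured by CellTiter-Glo luminescence. Final concentrations spanned up to 46 µM (MIPE, 11-point) or 0.59 nM-46 µM (NPC, 8-point) in primary screens, 11-point in follow-ups.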
For orientation: In qHTS, concentration-response curves come from the screen itself.
Take `O=C(O)CCC(=O)c1ccc(-c2ccccc2)cc1`: the “activity change, negative = cytotoxic” value was -10.9% (inactive).
On to `O=C1c2ccccc2C(=O)c2c1ccc(O)c2O`, for which the “activity change, negative = cytotoxic” value was -13.7% (inactive).
The same measure, in the same setting: the result for `Oc1ccc(/C=C/c2cc(O)cc(O)c2)cc1` reads -20.7% (inactive).

Tested on in a further experiment: not listed separately
The experiment in a line: qHTS of pediatric cancer cell lines to identify multiple opportunities for drug repurposing: Primary screen for RD cells (AID 1347104).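 Also: plate controls were DMSO for no effect and bortezomib for full effect; nearly all actives have a fitted effect of over 55% in size.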 As to conditions: RD rhabdomyosarcoma viability, CellTiter-Glo luminescence, 48 h; series mostly up to 46 µM; activity change, negative = cytotoxic: at the top concentration. From the text:
Drug repurposing or repositioning has been offered as a strategy for drug development in oncology programs. This approach has special potential for childhood cancers and other rare or orphan diseases, where the expected return on new drug development has been a disincentive to pharmaceuticals. […] In this project we exploit the poly-pharmacology of drugs to discover new indications via phenotypic screening of a panel of 19 well-characterized cell lines derived from solid tumors seen in children and adolescents. The goal is to identify approved drugs with previously unrecognized anticancer properties that has the potential to reveal new mechanisms and biological processes involved in carcinogenesis or drug resistance. We employed a titration-based paradigm (quantitative high-throughput screening or qHTS), where all compounds were tested at multiple concentrations for their effect on cell viability. Concentration-response curves (CRCs) were derived directly from the primary screen, and both potency and efficacy values were used to identify compounds with robust bioactivity profiles. We screened the NIH Chemical Genomics Center (NCGC) Pharmaceutical Collection (NPC) and Mechanism Interrogation Plate (MIPE) small molecule collections of approved and investigational compounds against these cell lines; and measured metabolically active cells after 48 hours of compound treatment as a proxy for cell viability. […] Assay Submitter: Nathalia J. Martinez, National Center for Advancing Translational Sciences, National Institutes of Health, Rockville, MD, USA; email: natalia.martinez@nih.gov Shen, M et al. Quantitative high-throughput phenotypic screening of pediatric cancer cell lines identifies multiple opportunities for drug repurposing. Oncotarget 2017 Dec 19;9(4):4758-4772. PMID 29435139.
The cells were obtained from University of North Carolina (UNC), Pediatric Preclinical Testing Program (PPT), and Coriell Institute (CI). qHTS cell viability assay: Cells were assayed in growth media at a density of 500-1,000 cells/well. Five microliters of cells were dispensed into 1,536-well, white, solid-bottom, TC-treated plates (Greiner Bio One) using a multidrop dispenser and incubated at 37 degrees C, 5% CO2, under a humidified atmosphere for 5 hours. Twenty-three nanoliters of compounds and controls (neutral control DMSO or positive control bortezomib at final concentration of 2.3 µM) were subsequently transferred by Kalypsys pintool. For primary screens, the MIPE collection was tested at 11-point dilutions (final concentrations range from 0.78 nM to 46 µM) and the NPC collection at 8-point dilutions (final concentrations range from 0.59 nM to 46 µM). Compounds tested in follow-up screens were assayed at 11-point dilutions. Cells were incubated for 48 hours, followed by addition of 3 µL of CellTiter-Glo (Promega). After a 15 min incubation at room temperature, samples were analyzed for luminescence intensity using a ViewLux High-throughput CCD imager equipped with clear filters.
For `O=C(O)CCC(=O)c1ccc(-c2ccccc2)cc1`, the “activity change, negative = cytotoxic” value was 9.38% (inactive).
Still for that read-out and setting: for `CC(=O)Oc1cccc2c1C(=O)c1c(OC(C)=O)cc(C(=O)O)cc1C2=O` the value was -23.5% (inactive); for `O=C(OCc1ccccc1)c1ccc(O)cc1`, 16.6% (inactive).
The same measure, in the same setting: for `Nc1ccc(N=Nc2ccccc2)c(N)n1` the value was -0.567% (inactive); for `O=C1c2ccccc2C(=O)c2c1ccc(O)c2O`, -7.74% (inactive); for `Oc1ccc(/C=C/c2cc(O)cc(O)c2)cc1`, -15.4% (inactive).
Regarding `COc1ccc2nc(NC(=O)Nc3ccccc3)sc2c1`, the “activity change, negative = cytotoxic” value was -0.65% (inactive).

Tested on in the next experiment: not listed separately
Nature of the experiment: qHTS of pediatric cancer cell lines to identify multiple opportunities for drug repurposing: Primary screen for MG 63 (6-TG R) cells (AID 1347105). Also: % is scaled to controls: 0 for no effect and ±100 for the full control effect; nearly all actives have a fitted effect of over 50% in size. As to conditions: MG 63 (6-TG R) viability, CellTiter-Glo, 48 h; series mostly up to 46 µM; activity change, negative = cytotoxic: at the top concentration. Summed up: (§2)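 Luminescence from CellTiter-Glo served as readout of metabolically active cells after 48 h compound exposure. Titrations: MIPE 11-point, from 0.78 nM; NPC 8-point, from 0.59 nM (final). Concentration-response curves came straight from the primary screen.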
For the compound `O=C(O)CCC(=O)c1ccc(-c2ccccc2)cc1`, the “activity change, negative = cytotoxic” value was -6.43% (inactive).
The same measure, in the same setting: for `CN(C)CCCSc1ccccc1NC(=O)/C=C/c1ccccc1` the value was -26.9% (inactive); for `O=C(OCc1ccccc1)c1ccc(O)cc1`, -6% (inactive); for `Nc1ccc(N=Nc2ccccc2)c(N)n1`, -2.87% (inactive).
For `O=C1c2ccccc2C(=O)c2c1ccc(O)c2O`, the “activity change, negative = cytotoxic” value was 6.32% (inactive).
In the case of `COc1ccc2nc(NC(=O)Nc3ccccc3)sc2c1`, the “activity change, negative = cytotoxic” value is -11.3% (inactive).

Tested on in another experiment: not listed separately
The experiment in a line: qHTS of pediatric cancer cell lines to identify multiple opportunities for drug repurposing: Primary screen for control Hh wild type fibroblast cells (AID 1347106).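 Also: % is scaled to controls: 0 for no effect and ±100 for the full control effect; a drop in luminescence marks cytotoxicity and a rise apparent proliferation; nearly all actives have a fitted effect of over 55% in size.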 As to conditions: Hh wild-type fibroblast viability, CellTiter-Glo luminescence, 48 h; series mostly up to 46 µM; activity change, negative = cytotoxic: at the top concentration. The gist of the method:
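Cells (500-1,000/well) in growth media were settled 5 h at 37 degrees C, then given compounds for 48 h. Viability was read as CellTiter-Glo luminescence. Primary runs used MIPE at 11 points (0.78 nM-46 µM) and NPC at 8 points (0.59 nM-46 µM); follow-ups used 11 points.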
As to `O=C(O)CCC(=O)c1ccc(-c2ccccc2)cc1`, the “activity change, negative = cytotoxic” value is 14.6% (inactive).
On the same count and under the same terms, the result for `CN(C)CCCSc1ccccc1NC(=O)/C=C/c1ccccc1` reads -23.9% (inactive).
Still for that read-out and setting: the result for `CC(=O)Oc1cccc2c1C(=O)c1c(OC(C)=O)cc(C(=O)O)cc1C2=O` reads 2.79% (inactive).
In the case of `O=C(OCc1ccccc1)c1ccc(O)cc1`, the “activity change, negative = cytotoxic” value is 8.5% (inactive).
The same measure, in the same setting: for `Nc1ccc(N=Nc2ccccc2)c(N)n1` the value was 6.25% (inactive).
Same read-out and setting: the result for `O=C1c2ccccc2C(=O)c2c1ccc(O)c2O` reads -10.6% (inactive); that for `Oc1ccc(/C=C/c2cc(O)cc(O)c2)cc1`, 11.1% (inactive); that for `COc1ccc2nc(NC(=O)Nc3ccccc3)sc2c1`, 30.4% (inactive).

Tested on in another experiment: not listed separately
The experiment in a line: qHTS of pediatric cancer cell lines to identify multiple opportunities for drug repurposing: Primary screen for Rh30 cells (AID 1347107). Also: % is scaled to controls: 0 for no effect and ±100 for the full control effect; nearly all actives have a fitted effect of over 75% in size. As to conditions: Rh30 rhabdomyosarcoma viability, CellTiter-Glo luminescence, 48 h; series mostly up to 46 µM; activity change, negative = cytotoxic: at the top concentration. Summed up:
as §1
On to `O=C(O)CCC(=O)c1ccc(-c2ccccc2)cc1`, for which the “activity change, negative = cytotoxic” value is 23.9% (inactive).
For the compound `CN(C)CCCSc1ccccc1NC(=O)/C=C/c1ccccc1`, the “activity change, negative = cytotoxic” value is -0.703% (inactive).
As for `CC(=O)Oc1cccc2c1C(=O)c1c(OC(C)=O)cc(C(=O)O)cc1C2=O`, the “activity change, negative = cytotoxic” value is 6.72% (inactive).
On the same count and under the same terms, for `O=C(OCc1ccccc1)c1ccc(O)cc1` the value was 17.3% (inactive); for `Nc1ccc(N=Nc2ccccc2)c(N)n1`, 16.9% (inactive).
The same measure, in the same setting: for `O=C1c2ccccc2C(=O)c2c1ccc(O)c2O` the value was -1.59% (inactive); for `Oc1ccc(/C=C/c2cc(O)cc(O)c2)cc1`, 15.8% (inactive).
With `COc1ccc2nc(NC(=O)Nc3ccccc3)sc2c1`, the “activity change, negative = cytotoxic” value is 8.23% (inactive).

Tested on in a further experiment: not listed separately
Nature of the experiment: qHTS of pediatric cancer cell lines to identify multiple opportunities for drug repurposing: Primary screen for Rh41 cells (AID 1347108).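 Also: luminescence drop marks cytotoxic hits; nearly all actives have a fitted effect of over 70% in size.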 As to conditions: Rh41 rhabdomyosarcoma viability, CellTiter-Glo luminescence, 48 h; series mostly up to 46 µM; activity change, negative = cytotoxic: at the top concentration. The gist of the method: as §2
With `O=C(O)CCC(=O)c1ccc(-c2ccccc2)cc1`, the “activity change, negative = cytotoxic” value is 31.7% (inactive).
Take `CN(C)CCCSc1ccccc1NC(=O)/C=C/c1ccccc1`: the “activity change, negative = cytotoxic” value was -6.14% (inactive).
Turning to `CC(=O)Oc1cccc2c1C(=O)c1c(OC(C)=O)cc(C(=O)O)cc1C2=O`, the “activity change, negative = cytotoxic” value is 9.68% (inactive).
Same read-out and setting: for `O=C(OCc1ccccc1)c1ccc(O)cc1` the value was 27.7% (inactive); for `Nc1ccc(N=Nc2ccccc2)c(N)n1`, 21.4% (inactive); for `O=C1c2ccccc2C(=O)c2c1ccc(O)c2O`, -1.1% (inactive).
Still for that read-out and setting: the result for `Oc1ccc(/C=C/c2cc(O)cc(O)c2)cc1` reads 14.7% (inactive); that for `COc1ccc2nc(NC(=O)Nc3ccccc3)sc2c1`, 9.29% (inactive).

Another experiment has as its target Furin (Homo sapiens) (UniProt P09958). The experiment in a line: Furin counterscreen qHTS for Zika virus inhibitors (AID 1347149).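 Also: purified recombinant full-length human furin enzyme at 5 nM; fluorescence gain from furin cutting a BOC-RVRR-AMC peptide substrate over 15 min; top concentration of the series differs between compounds; plate controls were no-inhibitor control for no effect and no-enzyme control for full effect; nearly all actives have a fitted effect of over 70% in size.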 As to conditions: furin enzymatic counterscreen, fluorogenic substrate; series mostly up to 114 µM; activity change, negative = inhibition: at the top concentration. Summed up: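 Counterscreen measures cleavage of 2 microM BOC-RVRR-AMC, below its ~15 microM Km, by 5 nM full-length human furin at pH 7.0 after a 15-min compound preincubation. Inhibition derives from the 15-min fluorescence increase at 37C.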
(In general: A counterscreen serves to expose hits that act by an unwanted route or on another target.)
As to `N[C@@H](Cc1cc(I)c(Oc2ccc(O)c(I)c2)c(I)c1)C(=O)O`, the “activity change, negative = inhibition” value was 12.5% [at 36.2 µM] (inactive).
Same read-out and setting: the result for `O=C(O)Cc1cc(I)c(Oc2ccc(O)c(I)c2)c(I)c1` reads 3.97% [at 36.2 µM] (inactive); that for `CC(C)(C)CC(C)(C)c1cc(Cc2cc(C(C)(C)CC(C)(C)C)cc(-n3nc4ccccc4n3)c2O)c(O)c(-n2nc3ccccc3n2)c1`, 11.5% (inactive); that for `C[C@H]1O[C@@H](O[C@H]2[C@@H](O)C[C@H](O[C@H]3[C@@H](O)C[C@H](O[C@H]4CC[C@@]5(C)[C@H](CC[C@@H]6[C@@H]5C[C@@H](O)[C@]5(C)[C@@H](C7=CC(=O)OC7)CC[C@]65O)C4)O[C@@H]3C)O[C@@H]2C)C[C@H](O)[C@@H]1O`, 1.36% (inactive).
With `Cc1cc(-c2ccc(N=Nc3ccc4c(S(=O)(=O)O)cc(S(=O)(=O)O)c(N)c4c3O)c(C)c2)ccc1N=Nc1ccc2c(S(=O)(=O)O)cc(S(=O)(=O)O)c(N)c2c1O`, the “activity change, negative = inhibition” value was 5.7% (inactive).
